Source: the supplement of paper PMC6555819

Tests used:
Experiment in all cases: PBM binding z-score (relative to random genomic background probes); higher = stronger binding; sequences stand for … in GC…GCGATTGACAGCGTAGAATGAAGG
[1] = test system: RARb homodimer (NR concentration 270 nM)
Method in brief: (§1)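 Custom Agilent 4×180K protein-binding microarrays carried double-stranded probes, each with a 34-nt variable region. These regions held direct-repeat seeds, single-nucleotide variants, half-site ablations and random human genomic background sequences. Ligand-free nuclear receptor dimers were incubated on the arrays for 1 h, antibodies against each partner (one per run) detected binding, and scanned fluorescence was regression-normalized. Binding z-scores take the random background probes as reference.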

[2] = test system: RARg:RXRa (NR concentration 270 nM, RXRa partner concentration 90 nM)
Method in brief: as §1

[3] = test system: RARg homodimer (NR concentration 270 nM)
Method in brief: as §1

[4] = test system: RXRa DBDmut IVT, anti-RXR (DBD mutation: RXRa K156A/R161A, NR concentration 90 nM)
Method in brief: as §1

[5] = test system: RXRa homodimer (NR concentration 180 nM)
Method in brief: as §1

[6] = test system: THRa:RXRa (NR concentration 90 nM, RXRa partner concentration 90 nM)
Method in brief: as §1

[7] = test system: THRa homodimer (NR concentration 90 nM)
Method in brief: as §1

[8] = test system: VDR homodimer (NR concentration 270 nM)
Method in brief: as §1

Row | Sequence | PBM binding z-score [1] | PBM binding z-score [2] | PBM binding z-score [3] | PBM binding z-score [4] | PBM binding z-score [5] | PBM binding z-score [6] | PBM binding z-score [7] | PBM binding z-score [8]
1 | TCATGTAGATCAAAGGTTAAGAAAGCCGAAGCCT | 1.55 | 1.96 | 0.89 | 1.08 | 3.55 | 1.37 | -0.229 | -0.0577
2 | ATATGTAGGTTAGCTGGGGTCATGCAGACTAGGC | 4.19 | 4.65 | 3.65 | 1.38 | 6.31 | 5.42 | 3.72 | 4.15
3 | CCTACCGGGCCAAAAAGGTCATTGATGCCGATAA | 4.59 | 4.5 | 3.96 | 0.185 | 4.6 | 3.29 | 1.04 | 3.13
4 | ATCGAAAGGTCGACGGTGAGTATACCCACCCGAA | 2.53 | 4.19 | 3.92 | 0.878 | 4.27 | 1.88 | -0.262 | 0.289
5 | TCTTGGAGATCAATAGAGGTTAAGAAAGTGCGCT | 1.39 | 0.878 | 0.376 | 0.544 | 1.5 | 3.19 | -0.339 | 0.159
6 | CTCGAAAGGTGGGTTGAGGTGAGTATACGGATAA | 1.3 | 0.297 | 0.548 | -0.0446 | 0.396 | 4.18 | 1.75 | 0.756
7 | ATACCAAGGTGATCGTGAGGTCGATGATACTAAC | 1.82 | 2.16 | 1.22 | 0.391 | 1.36 | 3.09 | 1.95 | 1.21
8 | CCTTACGGGCCACTGACAGGTTATAGCATTTGGA | 0.8 | 0.731 | 0.737 | -0.085 | 0.326 | 0.0187 | -0.159 | -0.034
9 | TCGAGTAGGTTAGGGGCATCCAGAATGGCGTCGA | 1.01 | 0.269 | 0.268 | 0.271 | 0.71 | 1.05 | 0.256 | 0.462
10 | ACTATGAGTTGAGACGAGGGCAACCGATAGGTTG | 1.27 | 1.15 | 1.14 | 0.701 | 0.821 | 3.63 | 0.024 | 0.979
11 | CGTCCAAGGTCAGCAGGTCAGTCAAAGCGACGTG | 5 | 6.35 | 7.05 | 2.69 | 4.85 | 3.74 | 2.35 | 2.03
12 | TCATATAGGTGATACAGGTGAAAGTCGGCATCTA | 1.08 | 0.874 | 0.742 | 1.16 | 1.34 | 0.983 | 0.0719 | 0.258
13 | ATATGTAGGTAAAGGGTCATTCAGGTTGGTTCGC | 4.14 | 4.11 | 3.22 | 2.01 | 4.98 | 3.26 | 1.71 | 4.15
14 | ATATGTAGGTTATTGGGTCATTCAGTTTGCGCAT | 3.06 | 3.09 | 2.45 | 1.61 | 2.89 | 2.85 | 2.41 | 3.17
15 | TCTTGTAGATCAATAGAGGTTTAGAAAGTGCGCT | -0.294 | -0.0286 | -0.308 | 0.603 | 0.0167 | 0.294 | -0.767 | 0.0472
16 | AGAACGAGGGCACGCTGAGTTGATTGCAGAGTAG | 1.13 | 1.93 | 2.38 | 1.87 | 1.27 | 1.86 | -0.121 | 2.17
17 | ATATGTAGGTTACATCCGGGTCATTCACGCTATG | 2.82 | 4 | 2.31 | 1.39 | 3.38 | 3.86 | 2.6 | 3.12
18 | CCTACTGGGCTACGAAAGGTCATTGATTCAGTGA | 4.59 | 4.54 | 4.54 | 0.401 | 5.27 | 3.44 | 0.738 | 2.02
19 | CCTAGTTGGTCAAGGTCAGACACGCTATAGGTAC | 3.62 | 3.19 | 3.82 | 1.56 | 2.73 | 3.34 | 2.57 | 2.29
20 | TCTGCTAGGTCTACGATGGTCAGCTAATCTGCTA | -0.552 | -0.506 | -0.409 | 0.00299 | -0.775 | -1.43 | -1.26 | -1.28
21 | TCATAGAGGTAATACAGGTGAAAGTCGGCATCTA | 0.233 | 0.441 | 0.488 | 1.01 | 1.16 | 1.4 | -0.345 | 0.0318
22 | CCTACTCGGCCATCAGGTCATTGATATCAACGTT | 3.21 | 2.43 | 2.51 | 1.21 | 1.33 | 3.16 | 3.66 | 2.42
23 | TCTACCAGGCCAGAGGGTCACTCAAGAGGTACGG | 3 | 3.03 | 2.46 | 0.518 | 2.92 | 1.93 | 0.581 | 0.936
24 | TTACCAAGGTGAAGATCGTTGATCCCTCTGTAGA | 0.271 | 0.271 | 0.232 | -0.349 | 0.567 | 1.58 | 0.0556 | -0.499
25 | CAAACTAGGTCATAGGTCAAAGTCGAGCCAACCA | 4.27 | 6.56 | 5.38 | 2.31 | 7.49 | 4.11 | 1.44 | 1.92
26 | CCTTACGGGTCAAGGTTACAGCACGGGTGGTACG | 3.8 | 5.07 | 4.96 | 0.498 | 5.42 | 3.38 | 1.09 | 1.19
27 | TCATCTAGGTAAACAGGTGAAAGTCCGTAAGTTA | 0.582 | 0.394 | 0.147 | 1.26 | 0.645 | 0.888 | 0.459 | 0.0533
28 | CTCGAAAGGTCGTGCTCGGGTGAGTATACCAAAC | 2.72 | 5.23 | 3.77 | 1.4 | 4.73 | 3.75 | 0.478 | 0.996
